Screening results from PubChem.
CYP2C19 act – human CYP2C19 activators, primary screen, biochemical, luminescence; Cytochrome P450 2C19 (Homo sapiens), P33261; recombinant CYP2C19, luciferin-H EGE luminescence; hits give high values; 0 = fully inhibited enzyme, 1 = untreated enzyme; activation factor at 5 µM; 96,000 tested, under 10 active;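 active = activation factor of at least 2 at 5 µM in the primary screen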;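 also: 0 = wells with 2.5 mM tranylcypromine and 1 = vehicle-only wells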
CD11b adhes inh – inhibitors of CD11b/CD18 adhesion to fibrinogen, primary screen, K562 cells, luminescence; Integrin beta-2 (Homo sapiens) + Integrin alpha-M (Homo sapiens), P05107+P11215; ATPlite luminescence; Mn2+ added to activate the integrin; inhibition, % at 10 µM; 0.54% of 93,000 active;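 active = primary inhibition of 50% or more at 10 µM, then 40% or more on retest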
Target sequence (P05107 whole entry, looked up, other chains not shown): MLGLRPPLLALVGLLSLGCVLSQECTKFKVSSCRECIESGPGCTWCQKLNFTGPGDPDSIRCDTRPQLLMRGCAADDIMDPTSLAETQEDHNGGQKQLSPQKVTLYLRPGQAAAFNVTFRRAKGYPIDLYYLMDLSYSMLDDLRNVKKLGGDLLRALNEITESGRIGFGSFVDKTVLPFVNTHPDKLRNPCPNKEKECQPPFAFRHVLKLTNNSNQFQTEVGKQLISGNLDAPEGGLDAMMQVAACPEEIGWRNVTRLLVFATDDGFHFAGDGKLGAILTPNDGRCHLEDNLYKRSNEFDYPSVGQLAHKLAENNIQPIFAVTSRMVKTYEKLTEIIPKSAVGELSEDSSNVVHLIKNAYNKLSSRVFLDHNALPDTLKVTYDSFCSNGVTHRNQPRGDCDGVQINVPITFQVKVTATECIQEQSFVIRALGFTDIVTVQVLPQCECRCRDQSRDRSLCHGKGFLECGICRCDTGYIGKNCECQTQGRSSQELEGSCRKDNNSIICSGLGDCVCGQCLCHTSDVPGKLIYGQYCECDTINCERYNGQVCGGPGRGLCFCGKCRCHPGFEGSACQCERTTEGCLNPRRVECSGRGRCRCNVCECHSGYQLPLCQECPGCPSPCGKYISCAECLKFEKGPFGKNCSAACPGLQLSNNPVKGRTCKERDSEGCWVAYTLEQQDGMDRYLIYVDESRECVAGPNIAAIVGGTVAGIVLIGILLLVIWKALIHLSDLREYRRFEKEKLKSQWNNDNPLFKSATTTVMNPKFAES
CYP2C19 inhib – blockers of cytochrome P450 2C19 activity – biochemical, luminescence, ADME assay, primary screen. P33261. CYP2C19 Supersomes, luciferin-H EGE luminescence, 30 min. inhibition, % at 5 µM. 21% of 96,000 active. AID 778, 2007;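 active = CYP2C19 inhibition above a set limit at 5 µM in the primary screen, cut at about 50% in these data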;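 also: plate controls were negative control wells for no effect and 2.5 mM tranylcypromine positive control for full effect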
CYP2C9 act – human CYP2C9 activators, primary screen, biochemical, luminescence; Cytochrome P450 2C9 (Homo sapiens), P11712; recombinant CYP2C9, luciferin-H conversion; hits give high values; factor 1 = untreated enzyme, 0 = blocked; activation factor at 5 µM; 1.4% of 96,000 active;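 active = activation factor of 2 or more for CYP2C9 at a 5 µM dose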;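 also: 0 = sulfaphenazole-blocked wells and 1 = vehicle-only wells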
CYP2C9 inhib – blockers of cytochrome P450 2C9 activity – biochemical, luminescence, ADME assay, primary screen; inhibition, % at 5 µM; 20% of 96,000 active; CYP2C9 Supersomes, luciferin-H conversion; P11712;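 active = blocking of liver enzyme CYP2C9 beyond about 50% at 5 µM, limit read from the data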
CD11b adhes enh – enhancers of CD11b/CD18 adhesion to fibrinogen, primary screen, K562 cells, luminescence | Integrin beta-2 (Homo sapiens) + Integrin alpha-M (Homo sapiens), P05107+P11215 | ATPlite luminescence | activation, % at 10 µM | 0.07% of 93,000 active | AID 1499, 2009;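 active = 10 µM primary screen giving 50% or more activity, confirmed by 40% or more on retest at that dose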
The depositor's hits bear a star; · = no result shown. Compounds with a hit are over-represented: about 28% of the library has one in this group of screens.

SMILES	CYP2C19 act	CD11b adhes inh	CYP2C19 inhib	CYP2C9 act	CYP2C9 inhib	CD11b adhes enh
COCCn1c(SCC(=O)Nc2nc(C)c(Cl)cc2Cl)nc2ccccc21	0	3	96*	0.8	22	1
CCOC(=O)Cn1nnnc1CN(Cc1ccc(OC)cc1)Cc1cc2cc(C)cc(C)c2[nH]c1=O	1.1	13	-14	1.1	-11	-3
Cc1ccn2cc(CSc3ccccc3N)nc2c1	0.6	·	39	0.8	19	·
Cc1cccc(OCCCC(=O)Nc2ccc3c(c2)OCO3)c1	0.3	1	69*	0.5	54*	0
Cc1ccc(-c2noc(CN3CCCCC3)n2)cc1	0.6	-4	38	1.3	-26	1
O=C(Nc1ccccc1Cl)c1cccs1	1.1	-4	-10	1.1	-10	-3
CCCCn1c(SCC(=O)NCc2ccco2)nc2c(sc3ccccc32)c1=O	0.6	54*	37	0.3	74*	12
COc1ccc(-c2nnc(CSc3nc4ccccc4c(=O)n3CC(C)C)o2)cc1OC	0.1	24	92*	0	97*	0
CCOC(=O)c1cnc(-n2cc(C)cn2)nc1Nc1ccccc1OC	1	-8	-2	0.9	7	0
COc1ccc(C(=O)NC(=S)NC(C)C)cc1Br	0.4	·	60*	0.8	18	·
CC(C)c1ccccc1NC(=S)NC1CCN(Cc2ccccc2)CC1	·	2	·	·	·	1
Cc1nc2ccc(NC(=O)Cn3cnc4c3c(=O)n(C)c(=O)n4C)cc2s1	1	2	1	0.9	13	1
CCCCC1(C)OC(=O)C(=Cc2ccc(N(CC)CC)cc2)C(=O)O1 (stereo not drawn)	0.5	9	54*	1	4	0
COc1cccc2cc(-c3csc(CCn4nc(C)cc4C)n3)c(=O)oc12	0.2	-4	82*	0.3	66*	8
O=C(NC1CC2CCCC(C1)N2C(=O)Nc1ccccc1)c1ccncc1 (stereo not drawn)	0.1	-9	92*	0.6	40	4
O=C(Nc1ccccc1Cl)c1cccc(COc2cc(Cl)ccc2Cl)c1	1	5	-2	1	-4	-1
Cc1ccc2c3c(c(SCC(=O)Nc4nccs4)nc2c1)CCCC3	1	·	3	0.9	12	·
Cc1ccc(N(C(C)C(=O)Nc2ccc(S(=O)(=O)N3CCOCC3)cc2)S(C)(=O)=O)cc1 (stereo not drawn)	0.9	-4	8	0.7	27	2
Cc1cc(C)nc(-n2nc(C)cc2Nc2ccccc2)n1	0.9	3	10	1	-1	-2
CCNC(=O)C(=O)NCCc1ccc(Cl)cc1	0.4	-1	59*	0.9	9	1
CCOC(=O)C1=C(C)Nc2nc3ccccc3n2C1c1ccncc1 (stereo not drawn)	0.5	-10	54*	0.5	54*	-3
CN(C)c1cccc(C(=O)Nc2cc(C(F)(F)F)ccc2-n2cnc3ccccc32)c1	·	13	·	·	·	1
Cc1nc(N2CCN(Cc3ccccc3)CC2)[nH]c(=O)c1C	1.1	0	-10	1	-2	-2
c1nc(N2CCOCC2)c2c3c(sc2n1)CCCC3	0.4	-7	65*	0.8	24	-3
CCCC(=O)Nc1ccc(N2CCN(C(=O)c3cccs3)CC2)cc1	0.7	-17	28	0.6	45	2
SMILES	CYP2C19 act	CD11b adhes inh	CYP2C19 inhib	CYP2C9 act	CYP2C9 inhib	CD11b adhes enh
O=C(CCn1c2c(c3ccccc31)CCCC2)NNC(=O)c1cccc([N+](=O)[O-])c1	·	-5	·	·	·	12
Cc1ccc(C(=O)Nc2ccncc2)o1	0.3	-16	73*	0.6	38	2
C/C(=N\N=C(/N)SC1CC(=O)N(c2ccccc2)C1=O)c1cccs1 (stereo not drawn)	0.7	-8	29	0.4	56*	-6
COc1ccc(C2SCC(=O)N2c2c(C)n(C)n(-c3ccccc3)c2=O)c(OC)c1 (stereo not drawn)	0.4	·	55*	0.9	14	·
CCN1CCCC1CNC(=O)C1c2cc(OC)c(OC)cc2C(=O)N(C)C1c1cccnc1 (stereo not drawn)	1.1	3	-9	1	-1	-2
CC(=O)Nc1ccc(OCC(=O)c2cc(C)ccc2C)cc1	0.7	-20	33	1.2	-15	-2
Cc1ccc(SCCC(=O)N2CCOCC2)cc1	0	-6	95*	0.9	15	0
CC(C)NC(=O)CSCc1c(Cl)cccc1Cl	0.6	-1	42	0.8	21	2
S=c1sc2c(N3CCN(Cc4ccccc4)CC3)ncnc2n1-c1ccccc1	0.6	-32	38	0.4	60*	0
CC(=O)Nc1ccc(S(=O)(=O)N2CCc3c(Cl)cccc3C2)cc1	0.4	-12	65*	2.7*	-169	-2
COc1ccc(CNCCSc2nnnn2C)cc1OC	0.9	5	12	1.3	-26	-3
Cc1ccccc1NC(=O)CSc1nnc(-c2ccoc2C)n1CCc1ccccc1	0.6	-13	40	0.7	26	-4
CCN1CC=C2C(C#N)=C(N)C(C#N)(C#N)C(c3cc(Cl)ccc3Cl)C2C1 (stereo not drawn)	0.7	6	34	0.4	59*	-3
COc1cc(C(=O)Nc2sc3c(c2C#N)CCN(C(C)=O)C3)cc(OC)c1OC	1	-4	1	0.6	42	-3
Cc1cc(S(=O)(=O)Nc2cccnc2)c(C)s1	0.6	-1	42	0.8	24	0
O=C(CN1CCCCCC1)NCCc1ccc(F)cc1	0.3	-28	66*	0.8	15	-6
O=[N+]([O-])c1cccc(-c2nc(-c3ccncc3)no2)c1	0.1	-1	95*	0.5	53*	11
Cc1ccc(S(=O)(=O)CC(=O)Nc2nc(-c3ccccc3)cs2)cc1	0.2	23	85*	0	97*	4
